Shown are actives, neighbours in structure and some others; about 11% of the full set was active somewhere.
HP1b chromo inh – blocks HP1-beta chromodomain binding to methylated histone tails; AlphaScreen HP1-beta / biotin-H3K9me3 peptide binding; Potency, µM (top dose mostly 114 µM), for the others: top-dose activity change, negative = inhibition, hits mostly inhibitors; hit rate 0.56% among 390,000; AID 540317; further: potency means the concentration at half of the fitted maximal effect; nearly all actives have a fitted effect of over 70% in size
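Compound inhibition of the preformed complex between 50 nM HP1-beta and 50 nM biotinylated H3K9me3 peptide was read by AlphaScreen. Buffer was PBS pH 7.4 with 0.01% Tween-20. Incubations ran 30 min at room temperature, with 10 ug/mL donor/acceptor beads.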
PI5P4Ka inh – inhibitors of human PI5P4K alpha; P48426; AID 652105; max response, %; hit rate 1.2% among 330,000; PI5P4Kalpha enzyme, ADP-Glo luminescence, 60 min; active compounds read low; active means max response of -50% or lower; inconclusive means between -30% and -50%; inactive means -30% or higher; further: value at the top dose of about 77 µM; on the % scale 0 is the no-effect control and ±100 the full control effect
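qHTS, 1536-well: enzyme/substrate mix, compound by pin tool, 5 microM ATP final; RT 60 min; ADP-Glo reagents 1 (45 min) then 2 (30 min); luminescence.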
G9a inh – G9a (human) methyltransferase inhibition | Q96KQ7 | hit rate 8.8% among 350,000 | AID 504332 | G9a H3K9 monomethylation, AlphaScreen, 2 h | Potency, µM (highest dose often 102 µM), for inactives: at the highest dose activity, negative = inhibition, usual class: inhibitors; further: potency means the concentration at half of the fitted maximal effect; on the % scale 0 is the no-effect control and ±100 the full control effect; nearly all actives have a fitted effect of over 75% in size
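Signal arises when biotinylated H3K9 peptide, once monomethylated, bridges streptavidin donor and antibody-captured acceptor beads. Enzyme at 20 nM was preincubated 15 min with test compounds; peptide 500 nM and SAM 20 uM then reacted for 2 h.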
JMJD2A Tudor inh – blocks the human JMJD2A Tudor domain; AlphaScreen JMJD2A-Tudor / H3K4me3 peptide binding; Potency, µM (highest dose often 114 µM), for the others: at the highest dose activity change, negative = inhibition, hits mostly inhibitors; hit rate 4.4% among 390,000; further: potency means the concentration at half of the fitted maximal effect; on the % scale 0 is the no-effect control and ±100 the full control effect; nearly all actives have a fitted effect of over 50% in size
Target sequence (O75164 whole entry, looked up, the tested form may be a part): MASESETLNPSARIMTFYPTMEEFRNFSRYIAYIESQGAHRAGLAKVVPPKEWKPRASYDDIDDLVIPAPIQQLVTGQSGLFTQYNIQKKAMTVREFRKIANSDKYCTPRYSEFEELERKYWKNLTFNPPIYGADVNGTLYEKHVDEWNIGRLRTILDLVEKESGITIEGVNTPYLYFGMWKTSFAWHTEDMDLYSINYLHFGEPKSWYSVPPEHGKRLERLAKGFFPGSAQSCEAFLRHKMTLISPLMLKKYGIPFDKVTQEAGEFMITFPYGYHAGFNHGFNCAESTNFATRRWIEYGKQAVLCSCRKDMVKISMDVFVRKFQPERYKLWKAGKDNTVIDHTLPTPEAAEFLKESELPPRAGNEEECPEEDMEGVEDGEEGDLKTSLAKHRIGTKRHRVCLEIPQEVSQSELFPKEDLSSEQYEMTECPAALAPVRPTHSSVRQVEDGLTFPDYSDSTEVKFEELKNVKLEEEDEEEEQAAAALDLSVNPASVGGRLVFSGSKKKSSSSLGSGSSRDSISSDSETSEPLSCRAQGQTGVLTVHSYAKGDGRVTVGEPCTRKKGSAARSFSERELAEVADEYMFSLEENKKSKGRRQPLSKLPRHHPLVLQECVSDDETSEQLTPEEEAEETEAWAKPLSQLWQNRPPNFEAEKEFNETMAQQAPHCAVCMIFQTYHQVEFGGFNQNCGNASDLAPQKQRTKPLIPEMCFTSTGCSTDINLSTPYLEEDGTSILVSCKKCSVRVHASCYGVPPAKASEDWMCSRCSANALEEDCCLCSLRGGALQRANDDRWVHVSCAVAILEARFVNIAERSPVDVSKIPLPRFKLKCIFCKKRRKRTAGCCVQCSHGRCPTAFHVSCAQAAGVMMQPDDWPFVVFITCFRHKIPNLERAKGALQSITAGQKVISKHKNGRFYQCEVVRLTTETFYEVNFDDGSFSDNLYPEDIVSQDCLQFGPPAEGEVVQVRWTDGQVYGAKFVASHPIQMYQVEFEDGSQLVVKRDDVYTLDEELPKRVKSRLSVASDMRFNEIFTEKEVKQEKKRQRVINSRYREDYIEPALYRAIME
L3MBTL1 inh – inhibitors of human L3MBTL1 | Q9Y468 | AlphaScreen L3MBTL1–H3K9me1 peptide binding | Potency, µM (series often up to 57.1 µM), for inactives: at the highest dose activity, negative = inhibition, hits mostly inhibitors | hit rate 0.66% among 230,000; further: potency means the concentration at half of the fitted maximal effect; on the % scale 0 is the no-effect control and ±100 the full control effect; nearly all actives have a fitted effect of over 60% in size
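AlphaScreen proximity signal between nickel-chelate acceptor and streptavidin donor beads (final 10 ug/mL) reports binding of 50 nM L3MBTL1 to 75 nM biotin-H3 K9me1 peptide; complex incubated with compounds 30 min at room temperature; cefsulodin titration as control.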
BAZ2B inh – BAZ2B (human) inhibition; AlphaScreen BAZ2B-H3K14Ac peptide displacement; Q9UIF8; hit rate 4.4% among 360,000; Potency, µM (top dose mostly 114 µM), for the others: top-dose activity change, negative = inhibition, most hits filed as inhibitors; AID 504333; further: potency means the concentration at half of the fitted maximal effect; on the % scale 0 is the no-effect control and ±100 the full control effect; nearly all actives have a fitted effect of over 60% in size
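AlphaScreen luminescence quantifies BAZ2B engagement of H3K14Ac peptide; the protein and biotinylated peptide are both at 50 nM final, buffer PBS pH 7.4 with 0.01% Tween-20, all steps at room temperature.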
Starred values were filed as active, the others as inactive; ? = inconclusive; . = no result given; ! = a repeat was not active; [ ] = another dose, or the depositor's remark. Unless noted, the call rests on the fitted dose curve; in most records, active means well fitted inhibition curve with a large enough effect; inconclusive means small, poorly fitted or top-dose-only effect; inactive means no such curve, though single readings can be large or run the other way.

SMILES	HP1b chromo inh	PI5P4Ka inh	G9a inh	JMJD2A Tudor inh	L3MBTL1 inh	BAZ2B inh
Cc1ccc(CNC(=O)c2ccc(N3CCCC3)c(NC(=O)Nc3ccc(C)cc3)c2)cc1	24%	.	16%[59 µM]	-25%	.	-2%
COc1ccc(N2CCN(C(=O)c3ccccc3NS(=O)(=O)c3ccc(C)cc3)CC2)cc1	-19%	1	50µM*	?	.	?
Cc1ccc(NC(=O)CCS(=O)(=O)c2ccc(Br)s2)c(Br)c1	7%	.	-25%[59 µM]	-3%	.	0%
CC(=O)N1CCN(S(=O)(=O)c2cccc(C(=O)Nc3ccc4c(c3)CCC4)c2)CC1	28%	0	28µM*	-20%	43%	18%
CC1CCCC(N2CCN(C(=O)c3ccc([N+](=O)[O-])cc3)CC2)C1 (centres undefined)	?	-1	22µM*	22µM*	2%	56µM*
O=C(CCN1C(=O)/C(=C/c2ccccc2F)SC1=S)Nc1cccnc1	-6%	6	.	?	.	1.1µM*
Cc1ccc(OCCN2CCNCC2)c([N+](=O)[O-])c1	-7%	-4	8.9µM*	40µM*	-1%	56µM*
COc1ccc(Cl)cc1NC(=O)c1nn(-c2ccc(C)cc2)c(=O)n(C)c1=O	22%[57 µM]	.	2%[59 µM]	-7%	.	-1%
CC(C)(C)OC(=O)NCCCCCNC(=O)c1[nH]cnc1C(=O)Nc1ccon1	48%	-2	8%[0.501 µM]	-9%	-12%	56µM*
CCOc1cc(N2CCOCC2)c(OCC)cc1NC(=O)CSc1ncccn1	-25%	-17	40µM*	-18%	-6%	-27%
O=C(CN1C(=O)C2(OCCO2)c2ccccc21)c1ccc(Br)cc1	35%	.	40µM*	-7%	-7%	-31%
Cc1ccc(CCNS(=O)(=O)c2ccc3c(c2)CCN3C(=O)CCC(=O)O)cc1	66%	.	21%[59 µM]	-1%	.	19%
COc1cc2c(cc1OC)C(COc1ccc3c(C)cc(=O)oc3c1)N(C(=O)c1cccc(C)c1)CC2 (centres undefined)	19%	.	-3%[59 µM]	-12%	.	1%
O=C(O)CSc1cc(C(=O)c2ccccc2O)cn2c(=O)c3c4c(sc3nc12)CCCC4	71µM*	?	?	35µM*	.	22µM*
COc1ccc2c(c1)c1c(c(=O)n(-c3cccc(C)c3)c(=O)n1CC(=O)NCc1ccc(C)cc1)n2C	46%	.	0%[59 µM]	-1%	.	-9%
O=C(NC1CC(=O)N(c2ccc(Cl)cc2)C1)C1CCCCC1 (centres undefined)	-8%	.	?	-8%	.	0%
Cc1cccc(Cn2ncc3c4sc(C)cc4n(C)c3c2=O)c1	.	.	.	11%	.	.
OC[C@H]1O[C@H](n2cnc3c(N[C@H]4CCC[C@@H]4O)ncnc32)[C@H](O)[C@@H]1O	.	.	39%[59 µM]	.	.	.
O=C(N/N=C(\c1ccccc1)c1cccnc1)c1cccc(F)c1	18%	0	8%	45µM*	.	56µM*
CCCCOc1ccc(CNC(=O)c2ccc(NC(=O)N3CCCCc4ccccc43)cc2)cc1	16%	.	2%[59 µM]	-18%	.	-8%
C=CCNc1nc(-c2c(C)nc3sccn23)cs1	18%	-2	28µM*	-30%	-12%	-11%
O=C(CN1CCN(c2cnn(-c3ccccc3)c(=O)c2Cl)CC1)NC1CCS(=O)(=O)C1 (centres undefined)	19%	-7	45µM*	-11%	-5%	1%
COc1cc(C)c(NC(=S)Nc2ccc(C)c(Cl)c2)cc1OC	?	-3	?	-32%	-1%	-37%
O=c1cc(-c2ccc(O)cc2)oc2c(-c3c(O)cc(O)c4c(=O)cc(-c5ccc(O)cc5)oc34)c(O)cc(O)c12	14%	?	.	-27%	-11%	.
Cc1cc(C(=O)O)c(=O)[nH]c1C	-5%	.	71µM*	22µM*	5%	?
COc1cccc(/C=C2\SC(N3CCCC(C)C3)=NC2=O)c1OC (centres undefined)	21%	1	71µM*	-7%	.	-17%
N#CCCn1c(=O)cnc2cnc(N3CCNCC3)nc21	.	.	-1%[12.7 µM]	.	.	.
Cc1ccc(/C=C/C(=O)N2CCN(c3ccc(F)cc3)CC2)o1	-14%	2	?	-24%	-1%	?
